# TrxR1 inh: blocks rat thioredoxin reductase 1 | Potency, µM (titrated, usually from 114 µM), inactives show at the highest dose activity change, negative = inhibition, usual class: inhibitors | recombinant rTrxR1, NADPH fluorescence consumption, selenite substrate | AID 588453 | 390,000 tested, 1% active; note: potency is the fitted concentration of half-maximal effect; % is set by controls: 0 for no effect and ±100 for the full control effect; nearly all actives have a fitted effect of over 65% in size
#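 Rat TrxR1 (90 nM in the dispensed reagent) was pre-reduced with 400 uM NADPH for 5 min at room temperature, then incubated with compound for 15 min. After 400 uM selenite was added, NADPH fluorescence (Ex 340/Em 450 nm) was followed for 8 min.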
# mIDH1 inhibitor: blocks human mutant IDH1 R132H enzyme; O75874; IDH1-R132H enzyme, NADPH consumption, diaphorase/resazurin fluorescence; Potency, µM (highest dose often 76.6 µM), without a hit: top-dose activity change, negative = inhibition, actives largely listed as inhibitors; 390,000 tested, 0.093% active; AID 602179; note: potency is the fitted concentration of half-maximal effect; % is set by controls: 0 for no effect and ±100 for the full control effect; nearly all actives have a fitted effect of over 65% in size
# Target sequence (O75874 whole entry R132H, stated change not applied): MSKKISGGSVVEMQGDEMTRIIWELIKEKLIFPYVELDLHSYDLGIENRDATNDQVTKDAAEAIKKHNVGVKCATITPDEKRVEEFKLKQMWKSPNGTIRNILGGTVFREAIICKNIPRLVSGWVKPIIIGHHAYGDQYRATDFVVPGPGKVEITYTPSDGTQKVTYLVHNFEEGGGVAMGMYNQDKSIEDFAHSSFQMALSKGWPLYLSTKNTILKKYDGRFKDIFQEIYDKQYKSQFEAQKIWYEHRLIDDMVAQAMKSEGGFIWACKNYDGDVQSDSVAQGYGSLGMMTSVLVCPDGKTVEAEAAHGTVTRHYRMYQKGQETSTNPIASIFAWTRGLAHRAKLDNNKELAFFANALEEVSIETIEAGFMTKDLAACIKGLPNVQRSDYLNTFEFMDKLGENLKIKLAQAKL
#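 IDH1-R132H (0.5 ug/mL) preincubated 30 min with compound, then NADPH (0.016 mM) and alpha-KG (2 mM) added; 80 min at RT, pH 7.5. Remaining NADPH coupled via diaphorase/resazurin to fluorescence (540/590 nm); concentration-response curves normalized to no-enzyme control.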
# TrxR1 substrate: rat thioredoxin reductase 1 substrate activity | O89049 | purified TrxR1 substrate turnover, NADPH consumption readout | Potency, µM (highest dose often 114 µM), for the others: at the highest dose activity change, negative = substrate turnover | 390,000 tested, 0.01% active; note: potency is the fitted concentration of half-maximal effect; % is set by controls: 0 for no effect and ±100 for the full control effect; nearly all actives have a fitted effect of over 50% in size
#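 Rat TrxR1, dispensed at 90 nM, was prereduced with 400 uM NADPH (final) for 5 min at ~22 deg C, then incubated with compound 15 min before 400 uM selenite. A first-read NADPH fluorescence drop versus no-compound background flagged substrates.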
# GLS inhibitor: blocks human kidney-isoform glutaminase activity | O94925 | Potency, µM (series often up to 45.5 µM), without a hit: top-dose activity change, negative = inhibition, most hits filed as inhibitors | 410,000 tested, 0.21% active | AID 624170 | GLS enzymatic activity, qHTS titration; note: potency is the fitted concentration of half-maximal effect; % is set by controls: 0 for no effect and ±100 for the full control effect
#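 hKGA; 45 mM KH2PO4 pH 8.2 + 0.02% Tween-20; cpd via pin tool; 1 mM Gln soln; GluOx/HRP/Amplex Red; RT 30 min; fluor. t0 & final.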
# Resorufin autofl: interferes with resorufin fluorescence in IDH1 counter-screen | Resorufin detection reagent fluorescence interference, cell-free | 750 tested, under 10 active | shares compounds with mIDH1 inhibitor | inhibition of signal, % at 51.2 µM;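 note: 0% = wells with normal resorufin and full inhibition = wells lacking resorufin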
# IDH1 WT: inhibits human wild-type IDH1, mutant selectivity check. shares compounds with mIDH1 inhibitor. WT IDH1 enzyme, NADPH diaphorase/resazurin fluorescence. Potency, µM (highest dose often 115 µM), for the others: at the top dose activity change, negative = inhibition, hits mostly inhibitors. 750 tested, 9% active. AID 623995;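 note: potency is the fitted concentration of half-maximal effect; 0% = full WT IDH1 enzyme control and full inhibition = no enzyme wells; nearly all actives have a fitted effect of over 55% in size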
# Target sequence (O75874 whole entry, looked up): as the sequence (O75874 whole entry R132H, stated change not applied) above, with H132R counted along it
# IDH1 R132H conf: mutant IDH1 (human) inhibition, confirmed; IDH1 R132H enzyme, NADPH diaphorase/resazurin fluorescence; Potency, µM (doses to about 76.6 µM), without a hit: top-dose activity change, negative = inhibition, actives largely listed as inhibitors; 750 tested, 83% active; AID 624002; shares compounds with mIDH1 inhibitor; note: potency is the fitted concentration of half-maximal effect; nearly all actives have a fitted effect of over 50% in size
# Active calls of the source: *; u = inconclusive; x = no result shown; [ ] = remark or other dose. Rows were chosen to be rich in hits. Some 1.2% of all compounds tested hit in one or more screens of this group. Calls come from the whole dose curve; as a rule, active = well fitted curve in the direction sought with a large enough effect; inconclusive = small, poorly fitted or top-dose-only effect, or another doubt; inactive = no such curve, though single readings can be large; an effect the other way counts as inactive or inconclusive.
SMILES,TrxR1 inh,mIDH1 inhibitor,TrxR1 substrate,GLS inhibitor,Resorufin autofl,IDH1 WT,IDH1 R132H conf
CCOC(=O)c1ccc(N2C(=O)c3n[nH]c(-c4ccco4)c3C2c2cccc(OC)c2)cc1 (stereo not drawn),12.7%,u,-3.6%,4.4%,-1.5,0.2%,u
CCCCN(CCC#N)c1ccc(/C=C/c2ccnc3ccccc23)cc1,15.3%,x,-1.6%,x,x,x,x
CCOc1ccc(-n2cc(-c3ccccc3)c3c(NC4CCCC4)ncnc32)cc1,3.5%[57.1 µM],u,-1.6%[57.1 µM],-5.9%,-4.2,-2.2%,10µM*
CC(C)C[C@H](NC(=O)c1[nH]cnc1C(=O)N[C@@H](C)c1ccccc1)C(=O)OC(C)(C)C,-8.6%,17.8µM*,-11.2%,-0.8%,6.6,-14.1%,20µM*
Cc1c(CCC(C)C)c(-n2ccnc2C)n2c(nc3ccccc32)c1C#N,15.7%,u,17.2%,-4.2%,-3.9,10.4%,u
CCOc1cc2nc(-c3ccc(OC)c(OC)c3)nc(N3CCOCC3)c2cc1OC,-5.4%,u,4.9%,-2.1%,-13.6,-10.2%,15.8µM*
CCc1ccc2[nH]c(=O)c(CN(Cc3ccco3)Cc3nnnn3Cc3ccco3)cc2c1,0.6%,x,9.9%[0.0914 µM],x,x,x,x
O=S(=O)(/N=C(/Nc1ccc(Cl)c(S(=O)(=O)Nc2ccccc2Cl)c1)c1ccc(F)cc1)c1ccccc1,-2.7%,u,-10.6%,1.2%,-0.8,3.0%,u
CC(C)NC(=O)c1cnc2sc(N3CCCCCC3)nn2c1=O,11.1%[57.1 µM],-8.1%,54.3%[57.1 µM],1.5%,x,x,x
CCOC(=O)c1ccc(N2C(=O)c3n[nH]c(-c4ccco4)c3C2c2cccc(O)c2)cc1 (stereo not drawn),-25.9%,u,-18.1%,14.2%,0.2,-10.6%,35.5µM*
COc1cc(O)c(C(C)=O)c(OC)c1,21.8%,6.6%,6.1%,-2.0%,x,x,x
Cc1cc(Br)cc2c1NC(=O)C2(c1c(C)n(C)n(-c2ccccc2)c1=O)c1c(C)n(C)n(-c2ccccc2)c1=O,-0.5%[57.1 µM],-1.1%,7.1%[57.1 µM],2.9%,x,x,x
CSc1ccc(C2c3c(-c4ccccc4O)n[nH]c3C(=O)N2Cc2ccncc2)cc1 (stereo not drawn),22.3%,39.8µM*,-3.9%,22.7%,-0.2,4.2%,28.2µM*
CCN(CC)S(=O)(=O)c1cc(NC(=O)CNc2cccc(S(=O)(=O)N3CCOCC3)c2)ccc1C,-5.6%,u,-3.5%,-0.7%,1.4,-1.8%,28.2µM*
COc1ccc(C2c3c(n(C)c4ccccc34)C(=O)N2CC(=O)Nc2c(C)cc(C)cc2C)cc1 (stereo not drawn),10.7%,u,-3.3%,-1.7%,-4.2,-9.9%,u
CC(C)c1ccc(C2c3c(-c4ccccc4O)n[nH]c3C(=O)N2Cc2ccncc2)cc1 (stereo not drawn),24.2%,15.8µM*,-1.5%,9.9%,-14.4,-4.1%,22.4µM*
COc1ccc(NC(=O)C(c2ccc(OC)cc2)N(C)C(=O)CC2NC(=O)NC2=O)cc1 (stereo not drawn),1.1%,4.9%,1.9%,0.9%,x,x,x
CC(C)CNc1nnnc2c1sc1nc(N3CCOCC3)c3c(c12)CC(C)(C)SC3,-9.0%,u,3.2%,16.9%,9.5,u,u
O=C1CCCC2=C1C(c1ccc(O)c(Br)c1)C1=C(CCCC1=O)N2c1ccccc1,0.5%,u,-4.4%,17.9%,6.5,11.0%,u
CC(OC(=O)[C@H](C)N=C1NS(=O)(=O)c2ccccc21)C(=O)Nc1ccc(F)c(F)c1F (stereo partly drawn),x,-4.2%,x,2.1%,x,x,x
CCc1ccc(NC(=O)Cn2nnc(C(=O)Nc3ccc(F)cc3)c2N)cc1,23.8%,9.5%,0.3%,2.9%,x,x,x
COC(=O)c1ccc(NC2(C#N)C(=O)Nc3ccccc32)cc1 (stereo not drawn),8.8%,u,1.0%,15.0%,-0.8,63.6%,44.7µM*
